From PubChem BioAssay come the findings set out here.

Unmarked numbers belong to inactive results.

This experiment can be described thus: fission yeast growth modulation, primary screen, strain 972, OD600, 24 h, no modulator (AID 1090).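 Note: basal condition with compound alone and no growth modifier present; test concentration not given here.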 The following applies: S. pombe 972 growth, higher = more signal, called active from +8 up or from −8 down.
Consider `CCc1oc(CC[C@@H](CO)NC(=O)NCCn2cc(C3(O)CCCCC3)nn2)c(C(=O)OC)c1C(=O)OC`, for which the z-score is -0.173.

On to `O=C1C2C=CC(C(O)c3c(F)cccc3Cl)N(Nc3ccccc3)C2C(=O)N1c1ccccc1` (stereo not given), for which the z-score was 0.211.

Turning to `COc1ccc(C(=O)Nc2ccc(CN3C(=O)[C@@]4(O[C@@H](CCO)[C@H]([Si](C)(C)c5ccc(OC)cc5)[C@H]4C)c4ccccc43)cc2)cc1`, the z-score is -7.92.

`CC(C)c1ccc(NN2C(C(O)c3cc(C(F)(F)F)cc(C(F)(F)F)c3)C=CC3C(=O)N(c4ccccc4)C(=O)C32)cc1` (stereo not given): the z-score was 0.183.

For the compound `CC(=O)NCCCC[C@@H]1NC(=O)[C@@H]2C[C@H](C(=O)NCCCCCCNC(=O)CS)[C@H](c3cccc(OCCO)c3)N2C1=O`, the z-score was -0.507.

Turning to `O=C1c2ccccc2[C@@]2(Cc3ccccc3N(CCN3CCOCC3)C2=O)[C@H](c2ccc(CO)cc2)N1Cc1ccccc1`, the z-score is 0.047.

Consider `CCCCCN1CC=CC23O[C@@H]4/C=C\CCCOC(=O)C4[C@H]2C(=O)N(C(CO)C(C)C)[C@@H]3C1=O` (stereo not given in full), for which the z-score was -0.84.

On to `CN1C(=O)[C@]2(Cc3ccccc3)N=C(c3ccc(OCCCO)cc3)O[C@@H]2c2ccccc21`, for which the z-score is -3.36.

`COc1ccc(CCNC(=O)[C@@H]2c3ccccc3C(=O)N(C3Cc4ccccc4C3)[C@H]2c2ccc(CO)cc2)cc1`: the z-score is 0.0128.

For `COc1cc2c(cc1OC)CN(C(=O)[C@H]1[C@@H]3C(=O)O[C@@H](c4ccccc4)[C@@H](c4ccccc4)N3[C@@H](c3ccc(O)cc3)[C@]13C(=O)Nc1ccc(C#CC4=CCCCC4)cc13)CC2`, the z-score was -2.16.
